Data reported in PubChem BioAssay AID1210 (NMMLSC, 2008).
Calls of active or inactive are those of the source.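 How the source made its calls: active means blocks over 70% of labeled estradiol binding at 10 µM, or over a set limit at 100 nM; inactive means the rest.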

Biological target: Estrogen receptor beta (Homo sapiens) (UniProt Q92731)
Experiment: ERbeta ligand binders by competition, primary screen, cell-based, Cos7 ERbeta-GFP, flow cytometry (AID 1210);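 further: 0% = DMSO vehicle wells and 100% = complete loss of labeled estradiol signal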
Conditions: fluorescent estrogen binding, stronger effect = higher value
[1] = ligand binding inhibition, at 0.1 µM

Estrogen receptor beta (Homo sapiens), sequence (Q92731 whole entry, looked up): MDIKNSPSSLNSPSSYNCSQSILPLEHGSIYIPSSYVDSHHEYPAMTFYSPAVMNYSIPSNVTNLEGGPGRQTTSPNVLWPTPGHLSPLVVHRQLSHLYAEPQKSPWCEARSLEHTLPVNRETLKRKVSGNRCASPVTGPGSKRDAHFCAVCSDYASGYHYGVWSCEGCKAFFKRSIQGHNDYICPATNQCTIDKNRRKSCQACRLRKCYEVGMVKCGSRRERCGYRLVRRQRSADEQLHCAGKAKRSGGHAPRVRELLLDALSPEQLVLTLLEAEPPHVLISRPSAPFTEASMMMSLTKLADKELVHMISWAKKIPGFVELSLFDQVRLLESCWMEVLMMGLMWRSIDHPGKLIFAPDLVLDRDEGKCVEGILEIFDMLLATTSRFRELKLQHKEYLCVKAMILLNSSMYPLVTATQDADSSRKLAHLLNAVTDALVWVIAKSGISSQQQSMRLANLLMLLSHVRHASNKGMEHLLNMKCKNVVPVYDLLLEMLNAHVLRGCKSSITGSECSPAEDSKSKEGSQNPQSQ

Structure (SMILES)	inhibition (at 10 µM)	inhibition [1] [%]
Cc1ccc(N=Cc2c(O)n(-c3ccc4c(c3)OCO4)c(=O)c3ccccc23)cc1	15% (inactive)	21
Cc1nc2sccn2c1-c1nc(-c2cc3ccccc3o2)cs1	43% (inactive)	9
COc1ccc2c(c1)[nH]c1c(=O)n(N)cnc12	4% (inactive)	30
Cc1ccc2occ(C3NC(C(=O)O)CS3)c(=O)c2c1 (stereo not drawn)	62% (inactive)	27
COc1ccc2cc3c(N)nn(C(=O)Cc4ccc(Cl)cc4)c3nc2c1	37% (inactive)	12
CCC1(CC)NC(=O)N(CC(=O)Nc2sc3c(c2C(N)=O)CCC3)C1=O	16% (inactive)	5
CCOC(=O)Cc1cc(=O)n2[nH]c(-c3ccc(C)cc3)cc2n1	19% (inactive)	15
CCOc1cccc2cc(-c3cn4cc(C)ccc4n3)c(=O)oc12	27% (inactive)	16
Cc1ccc(C(=O)N/N=C/c2ccc([N+](=O)[O-])s2)cc1	38% (inactive)	58
Cc1ccc(C(=O)Nc2nc(-c3cccnc3)cs2)o1	15% (inactive)	43
CCN1CCN(Cc2c(O)c(Cl)cc3c(C)cc(=O)oc23)CC1	31% (inactive)	8
c1ccc(Cc2nnc3sc(-c4ccco4)nn23)cc1	18% (inactive)	60
Cc1ccc(NC(=O)CN2C(=O)S/C(=C/c3ccc(-c4cc(C(=O)O)ccc4C)o3)C2=O)cc1C	36% (inactive)	21
COc1ccc(OC)c(C(=O)CSc2nnc(-c3ccc(OC)c(OC)c3)o2)c1	49% (inactive)	12
c1ccc(OCc2nnc3sc(C4COc5ccccc5O4)nn23)cc1 (stereo not drawn)	29% (inactive)	28
O=C(CSc1nnnn1-c1ccccc1)Nc1nsc(-c2ccc(Cl)cc2)n1	36% (inactive)	21
CCO/C([O-])=N/c1c[n+](N2CCOCC2)no1	21% (inactive)	44
c1ccc(-c2nnc3sc(Cc4cccs4)nn23)cc1	18% (inactive)	20
CCn1nnc(NC(=O)CSc2ccc(Cl)cc2)n1	13% (active)	68
Nc1cc2sc(-c3ccc(C(=O)O)cc3)nc2cc1Cl	22% (inactive)	44

Structure (SMILES)	inhibition (at 10 µM)	inhibition [1] [%]
CCc1nc2sc3ccccc3c(=O)c2c(=O)n1Cc1ccco1	46% (active)	66
O=C1CC(=O)N2N=C(c3ccc([N+](=O)[O-])cc3)SC2=N1	45% (inactive)	19
CC1CCCN(c2nc3c(c(=O)[nH]c(=O)n3C)n2Cc2ccccc2Cl)C1 (stereo not drawn)	38% (inactive)	32
CCOC(=O)N1CCN(c2ccc(O)cc2)CC1	45% (inactive)	34
O=C(CNc1ccccc1)N/N=C/c1cn(-c2ccccc2)nc1-c1ccccc1	53% (inactive)	48
Cc1cnc(C(=O)OCC(=O)c2csc(N3CCCCC3)n2)cn1	47% (inactive)	23
COc1cc(/C=C2\OC(=O)c3c(OC)cccc32)ccc1O	55% (inactive)	28
COc1cc(/C=N/N2CCN(C3c4ccccc4-c4ccccc43)CC2)ccc1O	39% (inactive)	10
O=S(=O)(/N=C(/Sc1ccccc1)c1ccccc1)c1ccccc1	32% (inactive)	20
CCc1ccc2[nH]c(=O)c(C3C(C#N)=C(N)Oc4c3ccc3cccnc43)cc2c1 (stereo not drawn)	23% (inactive)	36
O=S(=O)(Nc1ncnc2sc3c(c12)CCC3)c1ccc2ccccc2c1	12% (inactive)	31
CC1CC(C(F)(F)C(F)(F)F)n2nc(C(=O)O)cc2N1 (stereo not drawn)	58% (inactive)	27
O=C(COC(=O)CC1CCCC1)Nc1cc2c(cc1Cl)C(=O)c1ccccc1C2=O	47% (inactive)	15
Cc1ccc(Nc2nnc(SCC(=O)NCc3ccco3)s2)cc1	18% (inactive)	18
CC(O)C1CCC2C3CC[C@H]4CC(O)CCC4(C)C3CC3(OCCO3)C12C (stereo partly drawn)	18% (inactive)	13
COc1cc(-c2nc3ccc4ccccc4c3c3c2CCC3)ccc1O	0% (inactive)	59
Cc1ccc(C(=O)NCC(=O)OCC(=O)c2c(N)n(C)c(=O)n(C)c2=O)s1	5% (inactive)	25
Nc1ccc(-c2cc(-c3cccc(N)c3)nc(-c3ccccc3)n2)cc1	39% (inactive)	27
COc1ccc(-c2ccc(-c3noc(-c4cccs4)n3)c(OC)n2)cc1	63% (inactive)	20
